Holding throughout (assay): NCI-60 one-dose screen, 48 h (100 = growth as untreated, 0 = no growth, -100 = all killed)
What all share (conditions): 10 µM

Experiment [1] has as its system T-47D breast.
Experiment [2] deals with BT-549 breast.
The subject of experiment [3] is MDA-MB-435 melanoma.
For experiment [4], the system named is SW-620 colon.
Experiment [5] relates to MCF7 breast.
For experiment [6], the system named is HCT-116 colon.
In experiment [7] the test system is HCC-2998 colon.
Experiment [8] deals with KM12 colon.

The values below come from PubChem BioAssay (NCI).

The panel holds about 83,000 compounds, 20% with a hit somewhere; the sample as a whole holds those more often.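 Assay: single dose, 48 h. Readout: percent growth (0 = no net growth; negative = cell death). Active: <10.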 Values without a mark were called inactive. Active and inactive are the calls of the source.

Take `Nc1cc(-c2ccncc2)c[nH]c1=O`: the growth in experiment [1] was 114%; in experiment [2], 93.5%; in experiment [3], 115%; in experiment [4], 110%; in experiment [5], 91%; in experiment [6] it was 97.1%. Further, the results for the growth in experiment [7] and in experiment [8] were 116% and 104%, respectively.
Turning to `Cc1cc(C(C#N)c2ccc(Cl)cc2)c(Cl)cc1NC(=O)c1cc(I)cc(I)c1O` (stereo not drawn), the growth in experiment [1] was 66.4%; in experiment [2], 36.8%; in experiment [3], 55.7%; in experiment [4] it was 43.3%; in experiment [5], 43.2%; in experiment [6], 7.35% (active). Also, the growth is 17.4% in experiment [7] and 34% in experiment [8].
Take `COc1ccc(-c2nn(-c3cccc(Cl)c3)cc2-c2c(C#N)c(=O)n3[nH]c(-c4ccccc4)nc3c2C#N)cc1`: the growth is 73.9% in experiment [1]; 84.4% in experiment [2]; 91.1% in experiment [3]; 108% in experiment [4]; 63.4% in experiment [5]; 87.3% in experiment [6]. For the same compound, the growth in experiment [7] is 108%; in experiment [8] it was 94%.
Turning to `CC(C)(C)c1ccc(S(=O)(=O)N[C@H]2CC[C@H]3[C@@H]4CCc5cc(O)c([N+](=O)[O-])cc5[C@H]4CC[C@]23C)cc1`, the growth was 46.6% in experiment [1]; 67.7% in experiment [2]; 80.3% in experiment [3]; 89.9% in experiment [4]; 54.1% in experiment [5]; 32.6% in experiment [6]. Further, the growth is 92.5% in experiment [7] and 77.1% in experiment [8].
For `COc1ccc(C2=Cn3c(CCC(=O)c4nc5ccccc5[nH]4)nnc3SC2)cc1`, the growth in experiment [1] was 81%; in experiment [2], 104%; in experiment [3] it was 90.3%; in experiment [4] it was 129%; in experiment [5], 84.6%; in experiment [6], 71.4%. Besides, the growth is 127% in experiment [7] and 98.6% in experiment [8].
In the case of `COc1cc(/C=C/c2cc(/C=C/c3ccc(O)c(OC)c3)n(C(=O)Nc3ccccc3Cl)n2)ccc1O`, the growth is 4.55% (active) in experiment [1]; -26.4% (active) in experiment [2]; 4.08% (active) in experiment [3]; 6.99% (active) in experiment [4]; 4.41% (active) in experiment [5]; 1.16% (active) in experiment [6]. Besides, the growth was 2.83% (active) in experiment [7] and 0.0939% (active) in experiment [8].
In the case of `Cc1ccc2nc(Cl)c(-c3nc4ccccc4o3)cc2c1`, the growth is 83.9% in experiment [1]; 88.5% in experiment [2]; 99.8% in experiment [3]; 103% in experiment [4]; 92.4% in experiment [5]; 97.3% in experiment [6]. The results for the growth in experiment [7] and in experiment [8] were 87.8% and 89.5%, respectively.
`CCn1c2ccc(O)cc2c2c(C)c3c[n+](C)ccc3c(C)c21`: the growth in experiment [1] is -6.62% (active); in experiment [2], -13% (active); in experiment [3] it was 64.9%; in experiment [4], 41.3%; in experiment [5], 16.7%; in experiment [6], 33.9%. The growth was 35.1% in experiment [7] and 21.5% in experiment [8].
Consider `COc1cc(-c2nn(-c3cccc(NC(=O)CN4CCOCC4)c3)cc2-c2cccnc2)ccc1Cl`, for which the growth in experiment [1] was 72.2%; in experiment [2], 62.2%; in experiment [3], 6.77% (active); in experiment [4], 62.2%; in experiment [5], 62.4%; in experiment [6], 82.7%. Besides, the values for the growth in experiment [7] and in experiment [8] were 112% and 71.9%, respectively.
For the compound `c1cncc(-c2csc(-c3c[nH]c4ccccc34)n2)c1`, the growth is 64.1% in experiment [1]; 89.2% in experiment [2]; 86.9% in experiment [3]; 102% in experiment [4]; 77.3% in experiment [5]; 82.6% in experiment [6]. The growth is 107% in experiment [7] and 81.8% in experiment [8].
Take `COc1cc(-c2nn(-c3cccc(NC(=O)CCNc4ccc(N5CCOCC5)cc4)c3)cc2-c2ccncc2)ccc1Cl`: the growth in experiment [1] was 15.2%; in experiment [2], 19.8%; in experiment [3], 14.3%; in experiment [4], 18.6%; in experiment [5] it was 7.35% (active); in experiment [6], 5.29% (active). The growth was 43.3% in experiment [7] and 20.4% in experiment [8].
As for `N#Cc1c(-c2ccc(Cl)cc2)csc1NC(=O)Nc1ccc(Cl)c(C(F)(F)F)c1`, the growth in experiment [1] was -17.7% (active); in experiment [2], 6.57% (active); in experiment [3], 26%; in experiment [4], 11.1%; in experiment [5] it was 3.1% (active); in experiment [6] it was -14.7% (active). For the same compound, the growth in experiment [7] is 19.8%; in experiment [8], 10.4%.
Regarding `COc1ccc(-c2cc(-c3ccccc3)nc(SCCCCCCC(=O)NO)n2)cc1`, the growth was 33.5% in experiment [1]; 85.4% in experiment [2]; 35.5% in experiment [3]; 22.6% in experiment [4]; 30.4% in experiment [5]; 25.1% in experiment [6]. Besides, the results for the growth in experiment [7] and in experiment [8] were 79.4% and 60.3%, respectively.
For the compound `Cc1c2cnccc2c(C)c2c1oc1ccccc12`, the growth in experiment [1] was 77.5%; in experiment [2] it was 80.9%; in experiment [3] it was 91.6%; in experiment [4] it was 64.1%; in experiment [5], 43.7%; in experiment [6] it was 45%. Moreover, the growth in experiment [7] is 84.9%; in experiment [8] it was 81.7%.
Consider `COc1ccc2nc3cc(Cl)ccc3c(Nc3cc(CN4CCCC4)c(O)c(CN4CCCC4)c3)c2n1`, for which the growth was 13.1% in experiment [1]; -37% (active) in experiment [2]; -94% (active) in experiment [3]; 7.17% (active) in experiment [4]; -11.9% (active) in experiment [5]; 6.62% (active) in experiment [6]. The growth was -31.8% (active) in experiment [7] and 11.8% in experiment [8].
As for `CCOc1ccccc1/C=N\N=C\c1ccccc1O`, the growth in experiment [1] is 78.5%; in experiment [2], 84.2%; in experiment [3] it was 107%; in experiment [4], 105%; in experiment [5] it was 84.2%; in experiment [6] it was 98.8%. In addition, the growth in experiment [7] is 102%; in experiment [8] it was 95.3%.
